# 15-hLO-2 inh = blocks human 15-lipoxygenase 2 activity; actives 0.56% (n = 110,000); Potency, µM (top dose mostly 57.1 µM), inactives show at the top dose activity change, negative = inhibition, usual class: inhibitors; O15296; purified 15hLO-2, xylenol orange hydroperoxide absorbance; also: potency is read from the fitted curve at half-maximal effect; nearly all actives have a fitted effect of over 60% in size
# Target sequence (O15296 whole entry, looked up): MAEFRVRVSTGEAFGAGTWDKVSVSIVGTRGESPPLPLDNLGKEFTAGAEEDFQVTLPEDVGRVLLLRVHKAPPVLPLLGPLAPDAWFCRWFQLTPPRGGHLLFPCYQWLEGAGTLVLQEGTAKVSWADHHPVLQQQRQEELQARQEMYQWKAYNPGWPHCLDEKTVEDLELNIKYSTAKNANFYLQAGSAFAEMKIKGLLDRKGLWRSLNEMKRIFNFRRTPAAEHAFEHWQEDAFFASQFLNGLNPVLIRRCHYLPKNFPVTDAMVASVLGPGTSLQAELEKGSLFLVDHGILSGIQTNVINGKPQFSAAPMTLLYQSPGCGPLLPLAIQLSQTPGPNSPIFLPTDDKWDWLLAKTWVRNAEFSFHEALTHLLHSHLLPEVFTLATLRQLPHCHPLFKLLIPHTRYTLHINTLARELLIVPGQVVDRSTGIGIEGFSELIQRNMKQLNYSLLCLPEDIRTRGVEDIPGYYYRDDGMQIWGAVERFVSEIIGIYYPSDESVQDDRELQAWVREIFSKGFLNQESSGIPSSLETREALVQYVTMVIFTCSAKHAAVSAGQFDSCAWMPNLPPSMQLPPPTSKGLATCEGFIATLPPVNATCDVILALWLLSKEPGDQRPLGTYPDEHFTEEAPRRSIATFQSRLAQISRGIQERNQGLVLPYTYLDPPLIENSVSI
#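 Screening format was qHTS against 50 nM purified 15hLO-2 in Hepes pH 7.5 with detergent. Activity follows hydroperoxide formation from 45 uM arachidonic acid, measured as 573:405 nm absorbance ratio of the ferric-xylenol orange complex.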
# PNC inhibitor = inhibitors of perinucleolar compartment assembly; AID 2417; PC3M PTB-GFP, PNC prevalence imaging, 16 h; stronger effect = lower value; activity change (PNC), negative = inhibition, % at 10 µM; actives 3.1% (n = 140,000);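 active = readout at or below -70, meaning at least 70% loss of cells showing the perinucleolar compartment, a nuclear body marking cancer cells; inconclusive = readout between -30 and a set limit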;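 also: plate controls were DMSO wells for no effect and camptothecin positive control wells for full effect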
#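 PC3M cells stably expressing PTB-GFP, 750–1000 cells/well, treated 16 h at 37 °C with compound (23 nl of library stock), in duplicate. After paraformaldehyde fixation and Hoechst stain, imaged at 20x; PNC prevalence scored by image analysis.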
# IMPase Li cell = membrane-permeable IMPase blocker, potentiated with lithium | actives 0.35% (n = 210,000) | AID 1457 | Potency, µM (highest dose often 59.4 µM), for inactives: at the top dose activity, negative = IMPase inhibition, usual class: inhibitors | CHO-M1 cells, IP1 TR-FRET (IP-One), carbachol + lithium;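 also: IP1 builds up when IMPase is blocked and the TR-FRET signal falls; potency is read from the fitted curve at half-maximal effect; plate controls were basal vehicle for no effect and high inhibitor control for full effect; nearly all actives have a fitted effect of over 50% in size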
#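 CHO-M1, 2000 cells/well, 16–30 h culture; cpd + low Li+, 30 min 37C; lysis with d2-IP1/Eu-anti-IP1 Ab, 10 min RT; TR-FRET 665/620 ratio and 620 channel; AC50 via Hill.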
# ALOX12 inhib = 12-hLO (ALOX12) enzyme inhibition | actives 0.12% (n = 150,000) | purified 12-hLO, xylenol orange hydroperoxide absorbance | AID 1452 | Potency, µM (top dose mostly 57.1 µM), without a hit: top-dose activity change, negative = inhibition, most hits filed as inhibitors | P18054; also: potency is read from the fitted curve at half-maximal effect; nearly all actives have a fitted effect of over 55% in size
#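 150 nM 12hLO, 25 mM Hepes pH 7.0 + 0.01% Triton X-100; cpd preinc 15 min RT; 40 uM arachidonic acid, 30 min RT; Fe-XO 30 min; A573/A405 ratio as read-out.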
# IMPase cell inh = IMPase inhibition in cells | inhibition (IP1 accumulation), % at 46.1 µM | AID 901 | P97697 | 120,000 tested, under 10 active | CHO-M1 cells, IP1 accumulation, HTRF TR-FRET ratio; active = well fitted curve in the direction sought with a large enough effect in the signal ratio, not every such curve was filed as active; inconclusive = small, poorly fitted or top-dose-only effect, or a change in a side signal; inactive = no such curve, though single readings can be large or run the other way; the % refers to the signal ratio;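 also: cells stimulated with carbachol in lithium chloride buffer; plate controls were DMSO basal wells for no effect and reference inhibitor wells for full effect; higher means more IMPase inhibition seen as more IP1 and lower FRET ratio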
#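 Carbachol-driven Gq signalling in CHO-M1 cells (2000/well) generates IP1. Compounds that block IMPase raise IP1 and so reduce the FRET signal from Eu-anti-IP1 and d2-IP1 after a 10 min room-temperature lysis.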
# HPGD inh = inhibitors of human 15-hydroxyprostaglandin dehydrogenase (HPGD) | P15428 | purified HPGD, NADH fluorescence kinetic, PGE2 substrate | Potency, µM, for inactives: at the top dose activity change, negative = inhibition, actives largely listed as inhibitors | actives 4.3% (n = 150,000) | AID 894; active = well fitted inhibition curve with a large enough effect, not every such curve was filed as active; inconclusive = small, poorly fitted or top-dose-only effect, or another doubt; inactive = no such curve, though single readings can be large or run the other way; also: potency is read from the fitted curve at half-maximal effect
#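 20 nM HPGD preincubated 15 min at room temperature with compound in 50 mM Tris-HCl pH 8, 0.01% Tween 20. Started with 1 mM NAD+ and 30 uM prostaglandin E2; NADH fluorescence (360/450 nm) read 5 times over 30-s intervals, last minus first.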
# Starred values were filed as active, the others as inactive; u = inconclusive; x = not tested or not shown; [ ] = another dose, or the depositor's remark. Compounds with a hit are over-represented: about 5.4% of the library has one in this group of screens. Unless noted, calls follow the shape of the dose curve; as a rule, active = well fitted curve in the direction sought with a large enough effect; inconclusive = small, poorly fitted or top-dose-only effect, or another doubt; inactive = no such curve, though single readings can be large; an effect the other way counts as inactive or inconclusive. Unless noted, % is scaled to controls: 0 for no effect and ±100 for the full control effect.
SMILES,15-hLO-2 inh,PNC inhibitor,IMPase Li cell,ALOX12 inhib,IMPase cell inh,HPGD inh
CC1(C)CC(=O)C(C(C2=C(O)CC(C)(C)CC2=O)c2ccc(Br)s2)C(=O)C1 (centres undefined),x,-1,3%,-28%,x,1.4µM*
O=C(CSc1nc2ncccc2[nH]1)c1cccc([N+](=O)[O-])c1,x,-113*,15%,5%,-1,u
N#CC1=C2SCN(Cc3ccccc3)CN2C(=O)CC1c1ccc2c(c1)OCO2 (centres undefined),u,29,7%,-25%,-8,25µM*
COc1ncc2nc(CCc3ccccc3)c(=O)n(CCC#N)c2n1,18%,x,11%,2%,x,-21%
O=C(O)c1ccc(N/N=C/c2ccc(-c3ccccc3)cc2)cc1,x,x,3%,x,x,x
CCOC(=O)c1c(NC(=O)CC(C)C)sc(C(C)=O)c1C,x,-100*,7%,-1%,6,-15%
COC(=O)[C@@H](NC(=O)O[C@H]1C(=O)c2cc(OC)ccc2O[C@@H]1c1ccc(OC)c(Br)c1)C(C)C,x,x,10%,x,x,-16%
Cc1nc2ncnn2c(N2CCCC(C(=O)Nc3ccc4c(c3)CCC4)C2)c1C (centres undefined),5%,-11,6%[38.3 µM],-5%,5,28µM*
CC(C)(N)C(=O)N[C@@H]1C(=O)N2[C@@H]1SC(C)(C)[C@H]2C(=O)O,-1%[11.4 µM],x,-4%,2%[11.4 µM],x,-9%
COc1ccc(C2=NCC(CSc3nnc(-c4ccc5c(c4)OCO5)o3)S2)cc1 (centres undefined),13%,32,16%[38.3 µM],-15%,12,22µM*
Cc1ccc(C2=NN(Cc3nnc(-c4ccccc4)o3)C(=O)SC2)cc1,x,8,7%,-1%,x,11µM*
N=C1N(/N=C/c2ccccc2)C(=Nc2ccccc2)C(=S)N1c1ccccc1,x,-100*,11%,-2%,-3,-21%
CCC(=O)NNC(=O)CCC(=O)Nc1cccc(Cl)c1C,x,x,-1%,x,x,x
CCCC(=O)N(c1ccc2oc3c(c2c1)CCCC3)S(=O)(=O)c1cc(C)ccc1C,x,x,x,x,2,x
COc1ccc(-n2c(=O)c(-c3cccs3)nc3cnc(N4CCOCC4)nc32)cc1,-2%,x,-6%,x,x,x
Cc1cc(C)c(C#N)c(SCc2ccccc2)n1,x,25,2%,-1%,-2,-15%
CN(C)c1ccc(N=c2sc3ccccc3n2C)cc1,7.9µM*,28,47%[38.3 µM],-6%,15,-28%
COc1ccccc1NC(=O)c1cc2ccccc2o/c1=N\O,-6%,3,-6%[38.3 µM],-12%,-4,22µM*
S=C1NC(c2cccs2)=CC(c2ccc(Br)cc2)N1 (centres undefined),x,63,-7%,u,x,32µM*
COc1ccc(CCC(=O)Nc2cc([N+](=O)[O-])ccc2OC)cc1,x,-5,-1%,-2%,x,-15%
CC(Oc1ccccc1F)C(=O)Nc1ccc2ccccc2c1 (centres undefined),x,-87*,1%,-5%,u,-21%
Cc1cccc(Nc2nnc(SCC(=O)Nc3cccc(S(=O)(=O)N4CCCCC4)c3)s2)c1,x,13,5%,-2%,x,20µM*
COCOc1ccc(OC)cc1C(=O)/C=C/c1ccc(OC)c(Br)c1,x,x,14%,x,x,-14%
COCCNC(=O)CSc1nc2nc(C)cc(C)n2n1,-6%,-17,1%[38.3 µM],-9%,3,20µM*
Cc1cc(=O)oc2cc(OCc3nnc(-c4ccccc4Br)o3)ccc12,-12%,13,20%[38.3 µM],-2%,8,u
Cn1cccc1CC(=O)NNC(=S)Nc1ccc(Cl)cc1,x,31,5%,-7%,x,-29%
S=C(NCCSCc1ccc(Cl)cc1Cl)Nc1ccccc1,u,68,2%[38.3 µM],25µM*,6,-27%
Cc1noc(C)c1-c1cncnc1NCc1cccnc1,-8%,x,14%,x,x,x
CCOc1cc(C2CC(=O)Nc3cc(C)c(C)cc32)ccc1O (centres undefined),-4%,-139*,8%[38.3 µM],2%,1,-2%

# Screening data (PubChem)
